As a reminder, the inhibition is the change of the read-out against control, counted positive when it falls.

The structures appear in SMILES notation. Screen size: about 300,000 compounds; about 3,300 (1.1%) were called active. Not shown: some 6% with an inconclusive outcome.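 Rule for the calls: active = more than half of the replicate wells show a fall in the fluorescence ratio signal beyond about 16% (limit read from the data, passing the limit was not always enough); inconclusive = exactly half of the replicate wells pass the set limit; inactive = fewer than half of replicates pass the limit.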 Shown is part of a subset that was picked to be rich in actives.

This assay relates to Ran GTPase (GTP-bound) - importin-beta complex. Description: disruptors of Ran-importin-beta complex formation – biochemical, FRET, CFP-Ran, YFP-importin-beta, homogeneous, primary screen (AID 2216).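 Note: 0% = DMSO wells and 100% = Ran loaded with GDP instead of GTP.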 The following applies: cell-free CFP-Ran/YFP-importin-beta FRET ratio; hits give high values; concentration not given here.
Take `O=C(CNC(=O)C12CC3CC(CC(C3)C1)C2)OCC(=O)N1CCCCC1`: the inhibition is 9.25% (inactive).
To `O=S(=O)(c1cccc(Cn2nnc(-c3ccc(F)cc3)n2)c1)N1CCOCC1` belongs 5.68% (inactive).
To `C=CCOc1cccc(C2C(C(=O)c3ccc(C)o3)=C(O)C(=O)N2c2nnc(C)s2)c1` (centres undefined) belongs -5.03% (inactive); to `CCOc1ccc(S(=O)(=O)NCCC(=O)N2CCCCCCC2)cc1`, 0.262% (inactive).
In the case of `Cc1cccn2c(=O)c3cc(C#N)c(=O)n(CCCN4CCOCC4)c3nc12`, the inhibition is 117% (active).
With `COc1cc(/C=C(\C#N)c2nc3ccccc3[nH]2)ccc1O`, the inhibition is -13.2% (inactive).
To `O=C(COC(=O)Cn1[nH]c(=O)c2ccccc2c1=O)Nc1c(Cl)cccc1C(F)(F)F` belongs 0.554% (inactive); to `CCCc1cc(=O)oc2c(C)c(O)c(CN3CCCCC3)cc12`, 58.6% (active); to `O=C(N1CCOCC1)N1CCOCC1`, -2.74% (inactive).
The same measure for `N#C/C(=C\C1=C(N2CCOCC2)C(=C\c2ccccc2)/CC1)C(=O)Nc1ccccc1F`: -3.91% (inactive).
To `Cc1sc(NC(=O)c2ccc3ncsc3c2)c(C(N)=O)c1C` belongs 7.92% (inactive); to `NC(N)=Nc1nc(-c2ccccc2)c2cc(Cl)ccc2n1`, 4.42% (inactive).
For the molecule `COc1ccc(C(=O)NCC(c2ccco2)N2CCc3ccccc32)cc1OC` (centres undefined), the inhibition is -0.364% (inactive).
The same measure for `N#C/C(=C\c1ccc(-c2cccc([N+](=O)[O-])c2)o1)C(=O)NCCN1CCOCC1`: 2.98% (inactive); for `CCN(CCO)C(=S)Nc1cc(C(=O)OC)ccc1C(=O)OC`: 16.3% (active); for `O=C(NC(Cc1ccccc1)C(=O)N1CCCC(C(F)(F)F)C1)c1ccccc1` (centres undefined): -0.899% (inactive).
To `CC1(C)CC(=O)C=C(Nc2ccccc2)C1` belongs 11.7% (inactive); to `CCC(=O)Nc1c(S(=O)(=O)c2ccccc2)c2nc3ccccc3nc2n1Cc1ccccc1`, 22.2% (active); to `CCCCCCc1ccc(O)cc1O`, -0.89% (inactive).
To `COc1ccc(C(=O)Nc2cccc(NC(=O)c3ccc(OC)cc3OC)n2)c(OC)c1` belongs 3.03% (inactive); to `Cc1ccc(-n2c(O)c(C=Nc3ccc(S(=O)(=O)Nc4ncccn4)cc3)c3ccccc3c2=O)cc1C`, -1.55% (inactive).
Turning to `CCOC(=O)c1oc2c(CN3CCN(CCO)CC3)c(O)c(CC)cc2c(=O)c1-c1nc2ccccc2s1`, the inhibition was 16.5% (active).
In the case of `CCN1CCN(c2ccc(S(=O)(=O)N3CCCCC3)cc2NC(=O)Cc2c(Cl)cccc2Cl)CC1`, the inhibition was 1.25% (inactive).
To `CCOc1ccc(N=Cc2c(O)n(-c3cccc(C)n3)c(=O)c3ccccc23)cc1` belongs 22.9% (active).
To `CC(=O)N1CCc2cc(S(=O)(=O)NC3CCCCC3)ccc21` belongs 2.08% (inactive); to `CCOc1ccccc1NC(=O)Cn1nnc(C(=O)NCc2cccs2)c1N`, 1.12% (inactive); to `N#C/C(=C/c1ccc(N2CCCCC2)o1)C(=O)NCCc1c[nH]c2ccccc12`, 36.8% (active).
The same measure for `O=C(N/N=C/c1cc(Br)c(O)c([N+](=O)[O-])c1)C(O)(c1ccccc1)c1ccccc1`: -0.0435% (inactive); for `COc1cccc(NC(=O)CSc2nccn(-c3ccc4c(c3)OCCO4)c2=O)c1`: -2.91% (inactive); for `COCCNc1nc2nonc2nc1N(C)Cc1ccc(C)cc1`: -1.03% (inactive).
As to `CCC1Nc2ncnc(N3CCN(c4ccccc4)CC3)c2N(Cc2ccc(Cl)cc2)C1=O` (centres undefined), the inhibition was 3.14% (inactive).
To `CCCC(C)c1nnc(NC(=O)C2CC(=O)N(c3ccc(OCC)cc3)C2)s1` (centres undefined) belongs 18.4% (active).
Take `COc1ccc(-c2csc3ncnc(N4CCN(S(=O)(=O)c5cccc(F)c5)CC4)c23)cc1`: the inhibition is -3.81% (inactive).
On to `Cc1ccc(-c2csc(NC(=O)C3=COCCO3)n2)cc1C`, for which the inhibition is 2.13% (inactive).
To `CC(C)N(C(=O)Cn1cc(S(=O)(=O)CC(=O)N2CCOCC2)c2ccccc21)C(C)C` belongs 2.93% (inactive); to `COc1ccc(C(=O)CC(=O)c2ccc(C)cc2)c(O)c1`, 2.86% (inactive); to `O=C(/C=C/c1ccc([N+](=O)[O-])o1)NNC(=O)c1ccc(F)cc1`, -0.948% (inactive).
To `Cc1cc(NC(=O)CCS(=O)(=O)c2ccc(F)cc2)no1` belongs -2.56% (inactive); to `CCCCn1c(N)c(N(CC(C)C)C(=O)c2cccc(S(=O)(=O)N3CC(C)OC(C)C3)c2)c(=O)[nH]c1=O` (centres undefined), -2.71% (inactive).
The same measure for `CN(CC(=O)NCc1cccnc1)S(=O)(=O)c1cc(Cl)ccc1Cl`: 4.66% (inactive).
Turning to `CCOC(=O)/C(C#N)=C/c1ccc(N2CCN(Cc3ccccc3)CC2)cc1`, the inhibition was 72.8% (active).
The same measure for `CCOCCCNC(=O)c1cc2c(=O)n3ccccc3nc2s1`: -3.33% (inactive).
To `O=S(=O)(NCCNS(=O)(=O)c1ccccc1)c1ccccc1` belongs 1.2% (inactive).
The same measure for `Cc1cc2c(cc1C)NC(c1ccccn1)C1=C(CC(C)(C)CC1=O)N2` (centres undefined): -3.07% (inactive); for `CCc1ccc(NC(=O)N2CCc3ccccc3C2)cc1`: -4.66% (inactive); for `CCOc1ccc(S(=O)(=O)NCCSc2ccccc2)cc1`: -0.375% (inactive).
In the case of `COC(=O)C1=C(C)N(C)C(=S)NC1c1ccccc1` (centres undefined), the inhibition is 4.45% (inactive).
As for `Cc1ccsc1C1C(C#N)=C(N)OC2=C1C(=O)CC(C)(C)C2` (centres undefined), the inhibition was -0.947% (inactive).
To `CC(OC(=O)c1ccc(-n2cnnn2)cc1)C(=O)NCc1ccccc1` (centres undefined) belongs 3.57% (inactive); to `CN(C)c1ccc(/C=N/Nc2cc(N3CCOCC3)nc(N3CCOCC3)n2)cc1`, 25.8% (active).
To `CCCc1cc(=O)oc2c(C)c(OC(C)C(=O)NCC(O)c3ccccc3)ccc12` (centres undefined) belongs 1.81% (inactive).
The same measure for `COc1ccc(Cc2nnc(NC(=O)c3cc(OC)c(OC)c(OC)c3)s2)cc1OC`: 3.23% (inactive).
`CCCCCCc1cc2cc(-c3nnc(-c4ccccc4)o3)c(=O)oc2cc1O`: the inhibition is 161% (active).
The same measure for `CN1OC(COC(=O)c2ccc(Cl)cc2)CC1c1ccccc1` (centres undefined): 2.75% (inactive); for `O=C(Nc1cccc(NC(=O)c2ccccc2[N+](=O)[O-])c1)c1ccccc1Cl`: 1.99% (inactive); for `CC(=O)C12CC(C)=C(C)CC1CC1C3CCC4=CC(=O)CCC4(C)C3CCC12C` (centres undefined): 1.03% (inactive).
Consider `O=S(=O)(Nc1ccc(O)c2ccccc12)c1ccc(OC(F)(F)F)cc1`, for which the inhibition is 2.4% (inactive).
To `CC(=O)N/C(=C\c1ccccc1)C(=O)OC(C)C(=O)N(C)c1ccccc1` (centres undefined) belongs 1.82% (inactive); to `O=C(Nc1ccc(C(=O)N2CCOCC2)cc1)Nc1cccc(C(F)(F)F)c1`, -2.36% (inactive).
